VDR inh = Inhibitors of the vitamin D receptor (VDR): qHTS. VDR-SRC2-3 peptide fluorescence polarization, 2 h. Potency, µM, hits mostly inhibitors. 0.93% of 400,000 active
Target sequence (P11473 whole entry, looked up): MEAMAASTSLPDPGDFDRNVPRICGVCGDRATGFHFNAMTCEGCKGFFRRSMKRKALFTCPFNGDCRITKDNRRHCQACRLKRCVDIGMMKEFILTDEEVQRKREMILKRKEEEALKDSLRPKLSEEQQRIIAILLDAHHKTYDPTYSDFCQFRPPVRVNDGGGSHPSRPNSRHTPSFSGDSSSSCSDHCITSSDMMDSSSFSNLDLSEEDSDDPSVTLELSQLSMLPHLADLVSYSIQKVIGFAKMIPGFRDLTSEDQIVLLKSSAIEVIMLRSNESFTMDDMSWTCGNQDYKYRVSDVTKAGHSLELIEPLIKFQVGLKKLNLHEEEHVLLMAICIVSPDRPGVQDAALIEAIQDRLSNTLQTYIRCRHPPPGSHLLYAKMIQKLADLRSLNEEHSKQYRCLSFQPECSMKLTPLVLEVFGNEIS
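Fluorescence polarization assay of small-molecule disruption of VDR binding to coregulator peptide SRC2-3. Compounds and controls pin-transferred, then read after 2 h incubation at ambient room temperature.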
TrxR1 inh = qHTS Assay for Inhibitors of Mammalian Selenoprotein Thioredoxin Reductase 1 (TrxR1): qHTS. Thioredoxin reductase 1, cytoplasmic (Rattus norvegicus), O89049. recombinant rTrxR1, NADPH fluorescence consumption, selenite substrate. Potency, µM (highest dose often 114 µM), hits mostly inhibitors. 1% of 390,000 active. AID 588453, 2011; also: nearly all actives have a fitted effect of over 65% in size
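Rat TrxR1 (90 nM in the dispensed reagent) was pre-reduced with 400 uM NADPH for 5 min at room temperature, then incubated with compound for 15 min. After 400 uM selenite was added, NADPH fluorescence (Ex 340/Em 450 nm) was followed for 8 min.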
PLK1 PBD block = qHTS for Inhibitors of PLK1-PDB (polo-like kinase 1 - polo-box domain): Primary Screen; Plk1 PBD binding of FITC phosphopeptide, fluorescence polarization; Serine/threonine-protein kinase PLK1 (Homo sapiens), P53350; Potency, µM, usual class: inhibitors; 2.8% of 360,000 active; AID 720504, 2013; also: series mostly up to about 57 µM; nearly all actives have a fitted effect of over 65% in size
IDH1 R132H inh = qHTS for Inhibitors of mutant isocitrate dehydrogenase 1 (IDH1): qHTS; Potency, µM (series often up to 76.6 µM), hits mostly inhibitors; AID 602179, 2012; IDH1-R132H enzyme, NADPH consumption, diaphorase/resazurin fluorescence; 0.093% of 390,000 active; also: nearly all actives have a fitted effect of over 65% in size
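IDH1-R132H (0.5 ug/mL) preincubated 30 min with compound, then NADPH (0.016 mM) and alpha-KG (2 mM) added; 80 min at RT, pH 7.5. Remaining NADPH coupled via diaphorase/resazurin to fluorescence (540/590 nm); concentration-response curves normalized to no-enzyme control.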
Sfp inh = qHTS Assay for Inhibitors of Bacillus subtilis Sfp phosphopantetheinyl transferase (PPTase); 4'-phosphopantetheinyl transferase ffp (Bacillus subtilis), Q9F4F7; Biochemical Sfp PPTase activity, qHTS; Potency, µM, usual class: inhibitors; 3.5% of 310,000 active; AID 1490, 2009;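 also: the enzyme is Sfp with the accession as filed and its product quenches rhodamine fluorescence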
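Compounds were incubated with enzyme (final 15 nM) for 15 min at room temperature before substrate addition started the reaction. Fluorescence at 525 nm excitation, 598 nm emission was recorded immediately and after 30 minutes.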
TrxR1 substrate = qHTS Assay for Substrates of Mammalian Selenoprotein Thioredoxin Reductase 1 (TrxR1): qHTS. AID 588456, 2011. 0.01% of 390,000 active. Potency, µM (doses to about 114 µM). purified TrxR1 substrate turnover, NADPH consumption readout. Thioredoxin reductase 1, cytoplasmic (Rattus norvegicus), O89049; also: nearly all actives have a fitted effect of over 50% in size
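Rat TrxR1, dispensed at 90 nM, was prereduced with 400 uM NADPH (final) for 5 min at ~22 deg C, then incubated with compound 15 min before 400 uM selenite. A first-read NADPH fluorescence drop versus no-compound background flagged substrates.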
Of the large screens only hits and unclear results are named; the others gave an inactive call. Compounds with a hit are over-represented: about 5.2% of the library has one in this group of screens. Calls follow the shape of the dose curve; as a rule, active = well fitted curve in the direction sought with a large enough effect; inconclusive = small, poorly fitted or top-dose-only effect, or another doubt; inactive = no such curve, though single readings can be large; an effect the other way counts as inactive or inconclusive.

O=[N+]([O-])c1ccccc1SN(Cc1ccccc1)c1ccccn1	PLK1 PBD block 12µM
C/C=C/C1=CC(=O)C[C@H](c2ccc(OC)c(OC)c2)C1	TrxR1 inh inconclusive (no result: Sfp inh)
CCN(c1ccccc1)S(=O)(=O)c1ccc(C(=O)N2CCN(c3ccccc3)CC2)cc1	none (no result: Sfp inh)
O=C(CNC(=O)c1[nH]cnc1C(=O)NC(c1ccccc1)c1ccccc1)OCc1ccccc1	PLK1 PBD block 24µM
CCCCCCCCCCCCCCCC(=O)NC(C)C(=O)O (stereo not drawn)	none (no result: TrxR1 inh, PLK1 PBD block, IDH1 R132H inh, TrxR1 substrate)
Nc1c(C(=O)Nc2ccc(F)cc2)sc(=S)n1-c1ccccc1F	VDR inh inconclusive, PLK1 PBD block 4.74µM, Sfp inh 31.6µM
CC(C)/C=C1\CC/C(=C\c2ccc(N(C)C)cc2)C1=O	none
Cc1cc(=O)[nH]c(NN=C2C3CC4CC(C3)CC2C4)n1	Sfp inh 45µM
O=C(OC1CCCCC1)c1ccc2c(c1)C1C=CCC1C(C(=O)O)N2 (stereo not drawn)	none (no result: VDR inh, TrxR1 inh, PLK1 PBD block, IDH1 R132H inh, TrxR1 substrate)
CCC(CC)c1nnc(NC(=O)CS(=O)(=O)c2ccccc2)s1	VDR inh inconclusive, PLK1 PBD block 9.5µM, Sfp inh 50µM
C/C=C\C(=O)Nc1cccc(C2=NOC3(C2)C[C@@H](C(N)=O)N(C(=O)c2ccccc2)C3)c1 (stereo partly drawn)	none
CCCn1nnc(NC(=S)NC(=O)Cc2ccccc2)n1	none
CCOC(=O)C(NC(C)=O)(Nc1ccc(S(=O)(=O)Nc2nccs2)cc1)C(F)(F)F (stereo not drawn)	none
Nc1cccc2[nH]cnc12	none (no result: VDR inh, PLK1 PBD block, IDH1 R132H inh, Sfp inh)
Fc1ccc(-c2csc(=S)[nH]2)cc1	VDR inh 79µM, PLK1 PBD block 24µM, Sfp inh 11µM
CCOC(=O)[C@]12CCC=C1N(Cc1ccco1)C(=O)[C@H](CC(=O)NCc1cccc3ccccc13)C2	none (no result: VDR inh, TrxR1 inh, IDH1 R132H inh, Sfp inh, TrxR1 substrate)
CCN(CC)CCNC(=O)c1ccc(NC(=O)c2ccc(S(=O)(=O)N3CCCCCC3)cc2)cc1	none (no result: Sfp inh)
CCN(CC)S(=O)(=O)c1ccc(N2CCOCC2)c(NS(=O)(=O)c2ccc(C(C)C)cc2)c1	VDR inh 35µM, PLK1 PBD block inconclusive
O=C(NCC1CCCO1)C(Cc1ccccc1)N1C(=O)C2C3C=CC(C4CC34)C2C1=O (stereo not drawn)	VDR inh inconclusive, PLK1 PBD block 10.6µM
O=C(NC1CCCC1)C(c1ccncc1)N(C(=O)c1csnn1)C1CCCC1 (stereo not drawn)	Sfp inh 56µM
O=C(O)CSc1sc(=S)sc1SCC(=O)O	PLK1 PBD block 27µM, Sfp inh 79µM
O=C1NC(c2ccccc2)Nc2c1sc(=S)n2-c1ccccc1 (stereo not drawn)	PLK1 PBD block 21.2µM, Sfp inh 31.6µM
C=CCOn1c(=O)c(-c2ccc(OC)c(OC)c2)[n+]([O-])c2ccccc21	PLK1 PBD block inconclusive, Sfp inh 56.2µM
O=S(=O)(CCN1CCN(C(c2ccccc2)c2ccccc2)CC1)C(F)(F)F	VDR inh inconclusive, TrxR1 inh 1.6µM, PLK1 PBD block 15µM
C/C=C/C=C\C(=O)Nc1cccc(C2=NOC3(C2)C[C@H](C(N)=O)N(C(=O)/C=C/C)C3)c1 (stereo partly drawn)	VDR inh inconclusive, TrxR1 inh 14.1µM, Sfp inh 22.4µM
c1ccc(-c2cc3ccccc3[nH]2)cc1	none
CCOC(=O)c1sc2nc(N3CCOCC3)c3c(c2c1N)CCN(C)C3	none (no result: VDR inh, TrxR1 inh, PLK1 PBD block, IDH1 R132H inh, TrxR1 substrate)
Cc1ccc(CNC(=O)CCNS(=O)(=O)c2ccc(C)cc2)cc1	none
O=C(CSc1ccccc1C(=O)O)NC12CC3CC(CC(C3)C1)C2	PLK1 PBD block 29.9µM
N#Cc1c(SCC(=O)Nc2ccc(Cl)cc2Cl)sc2c(O)cc(=O)[nH]c12	PLK1 PBD block inconclusive
Nn1c(SCC(=O)N2CCCC2)nnc1-c1cccs1	none (no result: VDR inh, TrxR1 inh, Sfp inh, TrxR1 substrate)
Cc1sc(NC(=O)CCC(=O)O)c(C(N)=O)c1-c1ccccc1	VDR inh inconclusive, PLK1 PBD block 13.4µM, Sfp inh 35.5µM
Cc1cccc(C(=O)NCc2nnc(SCC(=O)Nc3nncs3)n2C)c1	none
COc1ccc(OC(C)C(=O)N(C)Cc2nc(-c3ccc(OC)cc3)no2)cc1 (stereo not drawn)	PLK1 PBD block inconclusive
O=C(CCl)Nc1sccc1C(=O)c1ccccc1	none (no result: Sfp inh)
COc1ccc(OCC(=O)Nc2ccc(Cl)c(-c3nc4ncccc4o3)c2)cc1	none (no result: PLK1 PBD block, Sfp inh)
CCNC(=O)C1(C)CCCN(Cc2cccc3c(OC)cc(C(=O)OCC)cc23)C1 (stereo not drawn)	none (no result: VDR inh, TrxR1 inh, IDH1 R132H inh, Sfp inh, TrxR1 substrate)
CC1(C(=O)CSc2ncn[nH]2)CCC(=O)O1 (stereo not drawn)	Sfp inh 56µM (no result: VDR inh, TrxR1 inh, PLK1 PBD block, IDH1 R132H inh, TrxR1 substrate)
CCc1nc(NCC(C)C)c(C#N)c2c1COC(C)(C)C2	none
C=C1CCC(O)C/C1=C/C=C1\CCC[C@]2(C)[C@@H]([C@H](C)/C=C/[C@H](C)C(C)C)CC[C@@H]12 (stereo partly drawn)	VDR inh 50.1µM (no result: TrxR1 inh, PLK1 PBD block, IDH1 R132H inh, TrxR1 substrate)
CCOCCSc1nc2c(c(=O)[nH]c(=O)n2C)n1CCCc1ccccc1	none
O=C(NCCCCNC(=O)c1ccccn1)c1ccccn1	Sfp inh 79µM
CCOc1cc(N2CCOCC2)c(OCC)cc1NC(=O)COc1ncnc2ccccc12	none
CCn1ccnc1CN1CCc2c([nH]c3ccccc23)C1C1CCCCC1 (stereo not drawn)	VDR inh inconclusive, PLK1 PBD block 27µM
O=C(c1ccco1)N1CCN(C(=O)c2cc(-c3ccccc3)nc3ccccc23)CC1	none
Cc1ccc(SCc2c(C#N)c3ccccc3n2C)cc1	PLK1 PBD block 5.3µM
Cc1nc([N+](=O)[O-])c(N2CCN(Cc3ccccc3)CC2)n1Cc1ccccc1	none
Cc1ccc(OCCn2cc(C(=S)N3CCCC3)c3ccccc32)cc1C	PLK1 PBD block 2.99µM
Cc1cc(C)c(NC(=O)COC(=O)CSc2ccc(Br)cc2C)c(C)c1	none
CCCCCC(=O)NNC1CC(=O)N(c2cccc(OCC)c2)C1=O (stereo not drawn)	none
CSc1ccc(/C=N/Nc2nc(C)cc(=O)[nH]2)cc1	Sfp inh 56µM
CCOc1cccc(CNc2ccc(O)cc2)c1OCc1ccc(Cl)cc1	VDR inh inconclusive, TrxR1 inh 45µM, Sfp inh 45µM
Cc1cccc(-n2ccnc2SCC(=O)Nc2cc(C)on2)c1	PLK1 PBD block 27µM
COc1ccc(/C=N/N2CCN(C3c4ccccc4-c4ccccc43)CC2)cc1O	PLK1 PBD block 26.7µM

Compound activity as filed in PubChem BioAssay.
